Results filed as inconclusive are left out. The source made the active and inactive calls. The calls were made as follows, unless noted: active = hit-call score of the fitted dose curve at least 0.9, where 1 is the maximum; inactive = score below 0.9.
Tests used:
[1] = ATG_PXRE_CIS: Attagene CIS-FACTORIAL HepG2 Assay for human Pregnane X Receptor Element (PXRE) (AID 2282957); settings: HepG2 Attagene CIS-FACTORIAL PXRE reporter, mRNA; actives raise or lower the signal
Outline: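 Read-out: fluorescence of reporter-specific RT-PCR products resolved by capillary electrophoresis, fitted bidirectionally relative to DMSO. Human HepG2 liver cells carried transfected cis-promoter reporter units and were exposed to chemicals for 24 h.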

[2] = ATG_RORE_CIS: Attagene CIS-FACTORIAL HepG2 Assay for human RAR-related Orphan Receptor Element (RORE) (AID 2282959); settings: HepG2 Attagene cis-factorial RORE reporter, mRNA; actives raise or lower the signal
Outline: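 Endogenous factor activity at a cis response element is read as reporter transcript levels in HepG2 cells, 24 h post-dose. Transcripts are quantified by RT-PCR with capillary electrophoresis, and data fitted in both directions against DMSO.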

[3] = ATG_Sox_CIS: Attagene CIS-FACTORIAL HepG2 Assay for human SRY-box transcription factor (SOX) (AID 2282960); settings: HepG2 Attagene cis-factorial SOX reporter, mRNA; actives raise or lower the signal
Outline: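 Measures mRNA induction of a SOX1-associated reporter in HepG2 after 24 h dosing. Fluorescently labelled RT-PCR fragments are separated by capillary electrophoresis, and gain or loss relative to DMSO control is fitted.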

[4] = target: Transcription factor Sp1 (Homo sapiens) (UniProt P08047); assay: ATG_Sp1_CIS: Attagene CIS-FACTORIAL HepG2 Assay for human Specificity Protein 1 (Sp1) (AID 2282961); settings: HepG2 Sp1 cis-reporter transcription, actives raise or lower the signal
Outline: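 Cells: HepG2, transiently transfected with cis-regulated multiplexed reporters. Exposure: 24 h. Detection: reporter transcripts amplified, fluorescently labeled, restriction-digested and sized by capillary electrophoresis. Analysis: bidirectional fit relative to DMSO.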

[5] = ATG_SREBP_CIS: Attagene CIS-FACTORIAL HepG2 Assay for human Sterol Regulatory Element Binding (SREBP) (AID 2282962); settings: HepG2 Attagene cis-factorial SREBP reporter, mRNA; actives raise or lower the signal
Outline: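 Readout: fluorescent reporter-transcript peaks resolved by capillary electrophoresis after RT-PCR. Cells were human HepG2 carrying transfected cis-promoter reporter constructs, dosed for 24 h. Gain or loss of signal was fitted against DMSO controls.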

[6] = target: Signal transducer and activator of transcription 3 (Homo sapiens) (UniProt P40763); assay: ATG_STAT3_CIS: Attagene CIS-FACTORIAL HepG2 Assay for human Signal Transducer and Activator of Transcription 3 (STAT3) (AID 2282963); settings: HepG2, Attagene cis-factorial STAT3 reporter transcription; actives raise or lower the signal
Outline: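 HepG2, MRTU-transfected, 24 h dosing. RNA → RT → PCR → FAM label → HpaI → CE. Bidirectional fit vs DMSO.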

[7] = ATG_TA_CIS: Attagene CIS-FACTORIAL HepG2 Assay for human TA Basal Promoter (AID 2282964); settings: HepG2 Attagene CIS-factorial TA basal promoter reporter; actives raise or lower the signal
Outline: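 Background internal-marker endpoint from a 52-component HepG2 cis-reporter panel. Cells treated 24 h; reporter transcripts quantified via RT-PCR and CE fluorescence against DMSO baseline.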

[8] = ATG_TCF_b_cat_CIS: Attagene CIS-FACTORIAL HepG2 Assay for human T-Cell-Factor with beta-catenin (TCF/b-cat) (AID 2282965); settings: HepG2 TCF/beta-catenin cis-reporter transcription, actives raise or lower the signal
Outline: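 HepG2 cells transiently transfected with multiple cis-promoter-regulated reporter transcription units, so endogenous transcription factor activity is measured. Reporter mRNA read 24 hours after dosing by RT-PCR, fluorescent labelling and capillary electrophoresis; bidirectional fitting against DMSO.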

[9] = ATG_TAL_CIS: Attagene CIS-FACTORIAL HepG2 Assay for human TAL Basal Promoter (AID 2282966); settings: HepG2 Attagene cis-factorial TAL promoter reporter; actives raise or lower the signal;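 also: background control endpoint measuring basal TAL promoter reporter mRNA not a specific factor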
Outline: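 HepG2, transient MRTU transfection, 24 h compound exposure; RNA → oligo(dT) RT → PCR → 6-FAM primer extension → HpaI digest → CE fluorescence. Bidirectional curve fit vs DMSO. Background-control readout.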

[10] = ATG_TGFb_CIS: Attagene CIS-FACTORIAL HepG2 Assay for human Transforming Growth Factor (TGF) (AID 2282967); settings: HepG2 Attagene CIS TGFb reporter, mRNA transcription; actives raise or lower the signal
Outline: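 Liver HepG2 line, cis-factorial reporter panel, 24 h dosing. Quantitation: RT-PCR products labeled with 6-FAM, cut with HpaI, resolved by capillary electrophoresis; DMSO-referenced bidirectional analysis.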

[11] = ATG_VDRE_CIS: Attagene CIS-FACTORIAL HepG2 Assay for human Vitamin D Receptor Element (VDRE) (AID 2282968); settings: HepG2 VDRE cis-reporter transcription, actives raise or lower the signal
Outline: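 Steps: transfect HepG2 with multiple reporter transcription units; dose chemicals 24 h; isolate RNA; RT-PCR; label with 6-FAM primer extension; HpaI digest; capillary electrophoresis. Curves fitted both directions against DMSO.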

[12] = target: X-box-binding protein 1 (Homo sapiens) (UniProt P17861); assay: ATG_Xbp1_CIS: Attagene CIS-FACTORIAL HepG2 Assay for human X-box Binding Protein 1 (XBP1) (AID 2282972); settings: HepG2 XBP1 cis-element reporter, Attagene multiplex; actives raise or lower the signal
Outline: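 Read-out: fluorescent reporter mRNA fragments resolved by capillary electrophoresis after RT-PCR. Human HepG2 liver cells carried transfected cis-promoter reporter units and were exposed to chemicals for 24 hours. Gain or loss of signal fitted relative to DMSO baseline.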

[13] = target: Nuclear receptor subfamily 1 group I member 3 (Homo sapiens) (UniProt Q14994); assay: ATG_CAR_TRANS: Attagene TRANS-FACTORIAL HepG2 Assay for human Constitutive Androstane Receptor (CAR) (AID 2282969; active = hit-call score of the fitted dose curve at least 0.9, where 1 is the maximum;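 also: activators raise reporter mRNA above DMSO so AC50 marks induction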); settings: HepG2 Attagene TRANS-FACTORIAL CAR reporter
Outline: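 Steps: transient transfection of HepG2 with multiple GAL4-UAS reporter units; 24 h compound incubation; RNA isolation, RT-PCR, 6-FAM primer extension, HpaI digest; capillary electrophoresis. Gain-of-signal relative to DMSO negative control.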

[14] = target: Estrogen-related receptor gamma (Homo sapiens) (UniProt P62508); assay: ATG_ERRg_TRANS: Attagene TRANS-FACTORIAL HepG2 Assay for human Estrogen-Related Receptor gamma (ERRg) (AID 2282977; active = hit-call score of the fitted dose curve at least 0.9, where 1 is the maximum;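 also: hits increase reporter signal over DMSO so potencies reflect activators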); settings: HepG2 Attagene TRANS reporter, ERRg transactivation
Outline: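 Induction of reporter transcripts through a chimeric NR-Gal4 protein is quantified in transfected human HepG2 liver cells after 24 h chemical exposure, using RT-PCR with capillary electrophoresis detection and DMSO as baseline.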

[15] = ATG_PPRE_CIS: Attagene CIS-FACTORIAL HepG2 Assay for human Peroxisome Proliferator-activated Response Element (PPRE) (AID 2282958); settings: HepG2 PPRE cis-element reporter, Attagene transcription factor profiling; actives raise or lower the signal
Outline: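 In this cell-based multiplex, a PPRE cis element drives a reporter sequence in transiently transfected HepG2 cells. Following 24 h treatment, labeled cDNA amplicons are sized and quantified by capillary electrophoresis, with DMSO defining baseline.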

[16] = ATG_M_19_TRANS: Attagene TRANS-FACTORIAL HepG2 Assay for M19 Transcription Factor (Internal Marker) (AID 2282974; active = hit-call score of the fitted dose curve at least 0.9, where 1 is the maximum); settings: HepG2 Attagene TRANS-FACTORIAL M19 internal marker reporter
Outline: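 Reporter mRNA induction was measured in transfected HepG2 cells 24 h after dosing. Endpoint fitted upward relative to DMSO and serves as a background control within the multiplexed TRANS panel.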

[17] = ATG_GAL4_TRANS: Attagene TRANS-FACTORIAL HepG2 Assay for GAL4 (Internal Marker) (AID 2282976; active = hit-call score of the fitted dose curve at least 0.9, where 1 is the maximum); settings: HepG2 Attagene TRANS GAL4 internal marker reporter
Outline: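 RT-PCR/capillary electrophoresis readout of reporter mRNA. HepG2, transient MRTU transfection (GAL4-UAS reporters), 24 h compound exposure. Background-control endpoint, positive direction vs DMSO baseline.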

Measured: AC50

X-box-binding protein 1 (Homo sapiens), sequence (P17861 whole entry, looked up, the tested form may be a part): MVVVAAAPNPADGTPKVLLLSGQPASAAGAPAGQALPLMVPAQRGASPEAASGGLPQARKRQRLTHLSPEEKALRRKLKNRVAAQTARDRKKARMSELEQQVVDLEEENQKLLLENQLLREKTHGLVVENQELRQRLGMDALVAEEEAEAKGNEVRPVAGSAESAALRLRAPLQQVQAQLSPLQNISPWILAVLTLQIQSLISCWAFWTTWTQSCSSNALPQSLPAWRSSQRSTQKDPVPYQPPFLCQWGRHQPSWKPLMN
Signal transducer and activator of transcription 3 (Homo sapiens), sequence (P40763 whole entry, looked up): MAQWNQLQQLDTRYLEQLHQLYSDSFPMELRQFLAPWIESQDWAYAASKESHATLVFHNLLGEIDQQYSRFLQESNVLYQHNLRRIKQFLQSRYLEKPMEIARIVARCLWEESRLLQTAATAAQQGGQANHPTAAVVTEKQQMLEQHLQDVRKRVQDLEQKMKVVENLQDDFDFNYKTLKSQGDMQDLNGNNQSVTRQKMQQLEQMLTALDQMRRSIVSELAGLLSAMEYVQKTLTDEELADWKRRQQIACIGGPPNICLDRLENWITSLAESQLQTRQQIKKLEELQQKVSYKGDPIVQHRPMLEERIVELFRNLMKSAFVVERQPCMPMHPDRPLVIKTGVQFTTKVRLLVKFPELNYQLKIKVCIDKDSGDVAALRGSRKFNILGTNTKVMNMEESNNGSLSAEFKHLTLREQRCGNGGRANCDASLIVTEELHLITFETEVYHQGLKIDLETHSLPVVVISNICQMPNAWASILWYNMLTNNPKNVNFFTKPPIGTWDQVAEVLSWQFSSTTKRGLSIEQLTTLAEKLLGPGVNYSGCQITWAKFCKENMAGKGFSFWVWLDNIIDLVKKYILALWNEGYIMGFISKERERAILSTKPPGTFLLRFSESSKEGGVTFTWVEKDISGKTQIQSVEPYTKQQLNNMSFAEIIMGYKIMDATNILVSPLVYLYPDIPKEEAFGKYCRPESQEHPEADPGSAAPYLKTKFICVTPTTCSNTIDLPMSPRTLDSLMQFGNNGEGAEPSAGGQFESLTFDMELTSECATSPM
Transcription factor Sp1 (Homo sapiens), sequence (P08047 whole entry, looked up): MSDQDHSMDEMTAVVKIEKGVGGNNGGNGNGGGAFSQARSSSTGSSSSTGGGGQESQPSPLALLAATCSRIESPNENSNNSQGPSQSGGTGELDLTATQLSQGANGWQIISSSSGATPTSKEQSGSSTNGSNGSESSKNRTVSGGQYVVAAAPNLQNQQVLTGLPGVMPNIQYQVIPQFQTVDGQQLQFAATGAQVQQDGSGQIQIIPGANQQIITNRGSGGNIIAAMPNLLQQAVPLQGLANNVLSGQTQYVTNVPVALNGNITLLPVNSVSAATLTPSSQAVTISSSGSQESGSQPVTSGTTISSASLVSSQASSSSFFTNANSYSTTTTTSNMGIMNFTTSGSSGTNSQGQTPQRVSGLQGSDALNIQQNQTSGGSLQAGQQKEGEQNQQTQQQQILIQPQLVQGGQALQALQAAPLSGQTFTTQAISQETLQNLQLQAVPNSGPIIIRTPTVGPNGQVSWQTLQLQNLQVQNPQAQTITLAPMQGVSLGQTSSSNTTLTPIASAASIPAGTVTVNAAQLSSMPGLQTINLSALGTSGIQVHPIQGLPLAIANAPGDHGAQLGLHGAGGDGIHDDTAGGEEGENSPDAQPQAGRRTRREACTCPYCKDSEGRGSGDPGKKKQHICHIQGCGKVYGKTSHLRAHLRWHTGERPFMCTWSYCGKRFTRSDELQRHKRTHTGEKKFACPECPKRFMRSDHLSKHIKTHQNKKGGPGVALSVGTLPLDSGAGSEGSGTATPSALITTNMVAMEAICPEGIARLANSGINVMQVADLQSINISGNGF
Nuclear receptor subfamily 1 group I member 3 (Homo sapiens), sequence (Q14994 whole entry, looked up, the tested form may be a part): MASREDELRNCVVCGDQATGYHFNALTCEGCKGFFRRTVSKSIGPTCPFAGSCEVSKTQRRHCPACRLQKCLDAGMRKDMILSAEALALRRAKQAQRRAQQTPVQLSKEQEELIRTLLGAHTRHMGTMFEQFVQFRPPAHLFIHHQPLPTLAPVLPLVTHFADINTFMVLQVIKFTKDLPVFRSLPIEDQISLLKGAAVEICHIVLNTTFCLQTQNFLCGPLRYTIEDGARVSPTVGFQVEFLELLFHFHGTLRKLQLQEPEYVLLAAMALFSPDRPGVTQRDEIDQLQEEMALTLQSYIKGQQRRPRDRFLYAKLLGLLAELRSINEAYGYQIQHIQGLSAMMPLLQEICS
Estrogen-related receptor gamma (Homo sapiens), sequence (P62508 whole entry, looked up, the tested form may be a part): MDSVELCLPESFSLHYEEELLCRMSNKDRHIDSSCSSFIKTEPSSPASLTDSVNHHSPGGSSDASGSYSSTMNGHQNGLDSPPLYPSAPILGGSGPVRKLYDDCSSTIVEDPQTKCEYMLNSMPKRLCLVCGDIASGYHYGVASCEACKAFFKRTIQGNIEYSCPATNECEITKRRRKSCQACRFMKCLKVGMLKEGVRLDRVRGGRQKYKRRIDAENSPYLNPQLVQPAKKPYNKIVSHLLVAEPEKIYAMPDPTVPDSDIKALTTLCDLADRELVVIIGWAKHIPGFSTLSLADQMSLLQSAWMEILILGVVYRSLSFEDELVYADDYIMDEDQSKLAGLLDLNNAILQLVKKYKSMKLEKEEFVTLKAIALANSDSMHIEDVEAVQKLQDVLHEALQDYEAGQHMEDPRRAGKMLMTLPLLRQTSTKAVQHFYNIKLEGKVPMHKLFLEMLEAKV

c1ccc(NNc2ccccc2)cc1
not listed: [13] | [14] | [15] | [16] | [17]
inactive: all other assays above

Cc1cccc(N)c1N
active: [2] 106 µM | [8] 190 µM | [11] 106 µM | [12] 150 µM
not listed: [15] | [16] | [17]
inactive: all other assays above

O=C(O)C1C2CCC(O2)C1C(=O)O (centres undefined)
inactive: [3] | [5] | [6] | [7] | [8] | [9] | [10]
active: [1] 68.6 µM | [2] 100 µM | [4] 100 µM | [11] 100 µM | [12] 100 µM

CCCCCCCCOC(=O)c1ccc(C(=O)OCCCCCCCC)c(C(=O)OCCCCCCCC)c1
not listed: [2] | [11] | [13] | [14] | [16] | [17]
inactive: all other assays above

CN(C)[C@@H]1C(=O)C(C(N)=O)=C(O)[C@@]2(O)C(=O)C3=C(O)c4c(O)cccc4[C@@](C)(O)[C@H]3C[C@@H]12
active: [1] 27.6 µM
not listed: [2] | [11] | [13] | [14] | [17]
inactive: all other assays above

CCC(C)c1ccc(O)cc1 (centres undefined)
active: [1] 26.5 µM | [5] 163 µM | [12] 51.8 µM
not listed: [11] | [15] | [16]
inactive: all other assays above

Cc1ccc(N)c(N)c1
active: [2] 31.2 µM
not listed: [13] | [14] | [15] | [16] | [17]
inactive: all other assays above

[As]#[In]
active: [1] 49.9 µM
not listed: [11] | [13] | [14] | [15] | [16]
inactive: all other assays above

From PubChem BioAssay (EPA / NIEHS)
